In the OligoGym collection:

Molecular target: ZFP62
Experiment: pooled miR-30 sensor sort-seq; sequence = guide strand
Settings: shRNA
Also: reference of the scale not given here.

| Sequence | sensor-assay potency score (higher = more potent) |
| --- | --- |
| TAGAGCGTGAGATATAGGCTTT | -0.26 |
| TAATTTCTTAACAGCATTGGTT | -0.651 |
| TTGAGTGTGAGATGTAGGCTTT | -0.179 |
| TTTATGTTGAACAAGGCGGGAA | 0.133 |
| TTCTGCTTGAGAAAAAAGCTTT | -0.449 |
| TATGTAATTTCTTAACAGCATT | -1.56 |
| TTTGCCACAGACATCACACTTG | 0.373 |
| TTTTATGTTGAACAAGGCGGGA | -0.995 |
| ATACATAAGGTCTCTCTCCGGT | 0.0569 |

Molecular target: ZFR2
Experiment: as above
Settings: shRNA

| Sequence | sensor-assay potency score (higher = more potent) |
| --- | --- |
| TAGCTTGGTGCCGTGTAGGCGG | -0.795 |
| TATGGTGACCTGCATCCTGGGC | -0.904 |
| TTTCTTCCGGTACTGCAGCCGG | -0.948 |
| TGCAGCTTGAAGACCTTCTGGT | 0.0557 |
| TCATCCTCGGTCACCATCTGGA | -0.791 |
| TCCGTAGCTGTAACTGTCCTGG | -0.711 |
| TTCGTCGCTGAACACCTCCTCC | -0.823 |
| TAGTGAAGCTGGAGCTGCCTGG | -0.835 |
| TCTGTCTGGTCTCTCTCGCAGG | -0.775 |
| TTGGGTCTCGGCAGCTTGCTGG | -0.733 |
| TTAAGGTCGTTGAAACTGCACT | -0.864 |
| TGTCGCAGTAGTGAAGCTGGAG | -0.148 |

Molecular target: ZFR
Experiment: as above
Settings: shRNA

| Sequence | sensor-assay potency score (higher = more potent) |
| --- | --- |
| TAGTTTTGTGTAGTAGCTGGGG | 0.0406 |
| TTGTGTAGGAGACATAAGCAGG | -0.979 |
| TTATATTGAAGTCTGTGTCTTC | 0.707 |
| TATAACCATAGTCAGTTGCTGT | -0.854 |
| TATAACAGCAAGCTGTTTGGGT | 0.358 |
| TTACATATGAGTATGAATCCTG | 0.475 |
| TTGTGTGTAACTTAACCACTTT | -0.519 |
| TTTTTCATTACATCACTGCTAG | 0.0706 |
| TCTTCTTCTCGTCTTCGCCAGT | -1.15 |
| TTTCTCTACTAGTAACTCCATA | -1.22 |
| TTGACATTTCTATCTCCTCGGA | -0.27 |
| TAGAACTTTGTGTATCTGGCGG | -0.255 |

Molecular target: ZHX1
Experiment: as above
Settings: shRNA

| Sequence | sensor-assay potency score (higher = more potent) |
| --- | --- |
| TTAAACTGAACATTTCTTCTAC | 0.706 |
| TAGACATACAGTATTAAACTGG | -0.456 |
| TTCTTCTTCTCTGTAAACCAAG | -1.18 |
| TTTCTCTTTAAACTTTTGGGGA | -0.716 |
| TTTTTTTACATATCTTGCCTGT | -0.102 |
| TAACTATGTCTGTTCTAGCAAG | -1.35 |
| TTGCTCATTAAGAAACTTGTGC | -0.28 |
